Bioassay records deposited in PubChem BioAssay by National Center for Advancing Translational Sciences (NCATS).
HPGD inh: blocks human HPGD enzyme activity | P15428 | purified HPGD, NADH fluorescence kinetic, PGE2 substrate | Potency, µM, without a hit: top-dose activity change, negative = inhibition, hits mostly inhibitors | 150,000 tested, 4.3% active; active means well fitted inhibition curve with a large enough effect, not every such curve was filed as active; inconclusive means small, poorly fitted or top-dose-only effect, or another doubt; inactive means no such curve, though single readings can be large or run the other way; further: on the % scale 0 is the no-effect control and ±100 the full control effect
Target sequence (P15428 whole entry, looked up): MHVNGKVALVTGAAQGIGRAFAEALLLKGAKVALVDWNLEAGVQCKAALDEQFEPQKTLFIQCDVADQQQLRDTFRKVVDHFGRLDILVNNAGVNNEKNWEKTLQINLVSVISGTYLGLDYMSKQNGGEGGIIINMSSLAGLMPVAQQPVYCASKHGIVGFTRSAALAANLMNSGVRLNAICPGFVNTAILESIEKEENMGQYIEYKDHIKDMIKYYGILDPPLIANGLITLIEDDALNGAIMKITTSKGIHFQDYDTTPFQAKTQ
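20 nM HPGD preincubated 15 min at room temperature with compound in 50 mM Tris-HCl pH 8, 0.01% Tween 20. Started with 1 mM NAD+ and 30 uM prostaglandin E2; NADH fluorescence (360/450 nm) read 5 times over 30-s intervals, last minus first.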
Lamin A splicing: changes lamin A minigene splicing in HeLa cells; HeLa LMNA splicing GFP/RFP minigene ratio, 48 h; Potency, µM (top dose mostly 46.1 µM), for inactives: top-dose ratio change, negative = inhibition, most hits filed as inhibitors; 200,000 tested, 0.01% active; active means well fitted inhibition curve with a large enough effect in the signal ratio, with a control signal flat, not every such curve was filed as active; inconclusive means small, poorly fitted or top-dose-only effect, or effect the other way, or a change in a side signal; the % refers to the signal ratio; further: on the % scale 0 is the no-effect control and ±100 the full control effect
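Read-out is the ratio of GFP to DsRed2 object intensity, acquired by 488 nm laser-scanning cytometry on HeLa lamin A-EGFP minigene reporter cells. Compound incubation 48 hrs at 37 °C in Opti-MEM with 2% FBS; DMSO 0.5% final.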
HTT cytoprotect: protects HTT-Q103 PC12 cells, measured by ATP; PC12 HTT-Q103 induced, cytoprotection, ATP luminescence, 40 h; Potency, µM (titrated, usually from 56.4 µM), for the others: cytoprotection (ATP increase), most hits filed as activators; 230,000 tested, 0.14% active; AID 1471; further: % of control where 0% means no effect; nearly all actives have a fitted effect of over 45% in size
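Quantitative HTS on tebufenozide-induced (100 nM) PC12 cells expressing HTTQ103 exon 1–GFP; compounds tested as a concentration series; survival measured via cellular ATP.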
HttQ103 aggreg: inhibitors of mutant huntingtin aggregate formation in PC12 cells. 220,000 tested, 1.1% active. Potency, µM (top dose mostly 46.1 µM), without a hit: at the top dose activity change, negative = inhibition, usual class: inhibitors. AID 1688. PC12 HttQ103-GFP aggregates, Acumen cytometry, 40 h; further: on the % scale 0 is the no-effect control and ±100 the full control effect; nearly all actives have a fitted effect of over 60% in size
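PC12 cells with ecdysone-inducible HTT exon1 Q103-GFP, induced by 100 nM tebufenozide, given compounds in a concentration series. GFP aggregates (1–25 um, 6 SD above background) counted in lysates by laser-scanning cytometry, 488 nm excitation.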
ALDH1A1 inh: ALDH1A1 (human) enzyme inhibition; 220,000 tested, 7.3% active; P00352; AID 1030; Potency, µM (doses to about 75.3 µM), without a hit: at the highest dose activity, negative = inhibition, most hits filed as inhibitors; Purified ALDH1A1, NADH fluorescence, propionaldehyde substrate; active means well fitted inhibition curve with a large enough effect, not every such curve was filed as active; inconclusive means small, poorly fitted or top-dose-only effect, or another doubt; inactive means no such curve, though single readings can be large or run the other way;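 further: plate controls were no enzyme wells and a reference inhibitor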
Target sequence (P00352 whole entry, looked up): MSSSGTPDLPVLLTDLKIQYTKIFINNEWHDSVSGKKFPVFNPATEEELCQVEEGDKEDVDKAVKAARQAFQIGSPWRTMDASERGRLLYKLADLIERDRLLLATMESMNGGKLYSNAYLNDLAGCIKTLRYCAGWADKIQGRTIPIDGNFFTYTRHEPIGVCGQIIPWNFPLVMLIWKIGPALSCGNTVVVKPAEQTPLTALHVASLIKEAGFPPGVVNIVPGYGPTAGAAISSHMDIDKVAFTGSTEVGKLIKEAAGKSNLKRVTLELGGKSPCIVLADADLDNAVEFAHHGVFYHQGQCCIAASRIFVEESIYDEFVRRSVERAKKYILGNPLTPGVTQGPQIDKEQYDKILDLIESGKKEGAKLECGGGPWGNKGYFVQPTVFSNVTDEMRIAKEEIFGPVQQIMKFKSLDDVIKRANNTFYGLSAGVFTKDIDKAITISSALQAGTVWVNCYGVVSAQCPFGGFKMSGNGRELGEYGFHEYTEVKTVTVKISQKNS
Numbers without * were called inactive; ? = inconclusive; / = no result shown; [ ] = dose if it differs, or a comment. Rows were chosen to be rich in hits. Some 8.8% of all compounds tested hit in one or more screens of this group. Unless noted, the call rests on the fitted dose curve; in most records, active means well fitted curve in the direction sought with a large enough effect; inconclusive means small, poorly fitted or top-dose-only effect, or another doubt; inactive means no such curve, though single readings can be large; an effect the other way counts as inactive or inconclusive. Potency means the concentration at half of the fitted maximal effect.

SMILES	HPGD inh	Lamin A splicing	HTT cytoprotect	HttQ103 aggreg	ALDH1A1 inh
CC(C)Cc1csc(NC(=O)c2ccc(Cl)cc2)c1C(=O)O	18µM*	?	11%[10 µM]	22µM*	25%
O=C1c2ccccc2C(=O)c2c1ccc1c(=O)n(-c3ccccc3)[nH]c21	-5%	10%	2%[10 µM]	-21%	2%
O=C(CCc1ccccc1)NN1C(=O)C2C3C=CC(O3)C2C1=O (stereo unspecified)	/	/	-42%	4%	14%
COc1ccc(NCC(=O)Nc2ccc(C#N)cc2)cc1Cl	-16%	0%	-3%	17%[9.22 µM]	10µM*
Cc1nc2scc(-c3cccs3)c2c(=O)[nH]1	22µM*	-2%	-15%	21%	11µM*
COc1ccc(O[C@H]2C=C[C@@H](c3ccccc3)O[C@H]2COC(=O)NCc2cccc3ccccc23)cc1	/	/	-43%[10 µM]	/	6%[13.5 µM]
CCn1c(SCC(=O)N/N=C/C=C/c2ccco2)nnc1-c1ccccc1	-10%	?	15%[10 µM]	10%	18µM*
Cc1ccc(Nc2nc(CSc3nnnn3-c3ccccc3)cs2)cc1	-13%	?	-22%	?	8.9µM*
C(=Nc1ccc(N2CCOCC2)cc1)c1c[nH]c2ccccc12	/	/	-21%[10 µM]	-14%[9.22 µM]	/
OCCCNc1cc(-c2ccnc(Nc3cccc(Cl)c3)n2)ccn1	/	/	-5%[10 µM]	0.71µM*	/
CC1CN(C(=S)c2cccc([N+](=O)[O-])c2)CC(C)O1 (stereo unspecified)	/	/	-25%	?	7.9µM*
Cc1sc(NC(=O)C2CCCCC2)c(C#N)c1-c1ccccc1	-19%	-9%	-9%	18%	?
COc1ccc(OCc2nnc(SCC(=O)c3c(N)n(C)c(=O)n(C)c3=O)n2-c2ccccc2F)cc1	/	/	-16%[1.9 µM]	8%[9.22 µM]	10%
Cc1nc(N)nc2ccccc12	?	/	-12%[10 µM]	/	?
COC(=O)c1c(Cl)c2n3ccccc3c(C)c(-c3ccccc3)c-2c1C(=O)OC	-8%	-13%	21%[10 µM]	-15%	13µM*
COc1ccc(CCN2CC(C(=O)NCc3ccc(F)cc3)CC2=O)cc1OC (stereo unspecified)	/	/	-24%[10 µM]	-14%[9.22 µM]	/
Cc1ccc(CNc2ncnc3onc(C)c23)cc1	/	0%[46 µM]	/	/	/
CC(C)CC(=O)NC(=S)Nc1ccccc1C(F)(F)F	?	-15%	34%[10 µM]	4%	18µM*
NC(=O)[C@H]1O[C@@H](O)[C@H](O)[C@@H](O)[C@@H]1O	/	/	20%	18%	/
Fc1cccc(Nc2cc(-n3cccn3)ncn2)c1	-9%	?	10%[10 µM]	13µM*	-2%
COc1ccc(-c2nc(C)c(CCNC(=O)c3ccc(F)c(F)c3)s2)cc1	/	0%[46 µM]	/	/	/
COc1ccc(Cn2ccc3nc(C)c(C(=O)N4CCN(c5cc(C)ccc5C)CC4)cc3c2=O)cc1	/	-10%[46 µM]	/	/	/
CCCN(/C=N/c1sc2c(c1C#N)CCCCC2)CCC	-16%	9%	-11%	-27%	?
Cc1ccc(S(=O)(=O)N2c3ccccc3CC2C)cc1 (stereo unspecified)	/	?	-13%[10 µM]	-3%	-4%
Cc1cccnc1NCc1ccc(O)c2ncccc12	-27%	?	-47%	-32%	20µM*
SMILES	HPGD inh	Lamin A splicing	HTT cytoprotect	HttQ103 aggreg	ALDH1A1 inh
Cc1ccc(Cn2ccnc2SCC(=O)NCc2ccccc2)cc1	/	23%[46 µM]	/	/	/
Oc1ccc(/C=N/N=C(c2ccccc2)c2ccccc2)c(O)c1O	16µM*	?	11%[10 µM]	?	7.1µM*
O=C(NCc1ccccc1)C1(c2ccccc2)CCN(S(=O)(=O)c2ccccc2)CC1	-13%	2%	7%	-10%	8.9µM*
CCOC(=O)CNC(=O)CSc1nnc(SCC(=O)NCC(=O)OCC)s1	?	4%	-12%	9%	0.25µM*
O=C(O)c1c(Cl)c(Cl)c(Cl)c(Cl)c1-c1c2cc(I)c(=O)c(I)c-2oc2c(I)c(O)c(I)cc12	32µM*	?	-235%	-10%	32µM*
CCOc1ccc(N(C(=O)Cn2nnc3ccccc32)C(C(=O)NC(C)(C)CC)c2cccn2C)cc1 (stereo unspecified)	-8%	-9%	25%[10 µM]	-6%	0%
O=C1CN(c2nnnn2-c2ccccc2)CCN1	-11%	0%	12%	-18%	0%
O=C(O)C(Cc1ccccc1)N1C(=O)/C(=C/c2cccc3ccccc23)SC1=S (stereo unspecified)	14µM*	-9%	0%[10 µM]	-6%	?
O=C1NC(=S)S/C1=C1\Sc2ccccc2N1CCCS(=O)(=O)O	25µM*	9%	-10%[10 µM]	-7%	25µM*
Nc1nc(CSc2n[nH]c(-c3ccccc3)n2)nc(Nc2ccccc2)n1	13µM*	-10%	-7%	-14%	?
Cc1noc(C)c1C(=O)Nc1ccccc1-c1ccccc1	-4%	18%	-36%[0.074 µM]	-9%	?
Cc1ccc(NC(=O)Cn2cc(S(=O)(=O)N3CCCC3)c(S(=O)(=O)N3CCCC3)c2)c(C)c1	/	14%[46 µM]	/	/	/
Cc1noc(C)c1C(=O)N1CCC2(CC1)CN(c1ccccn1)C2	?	/	3%	/	?
O=S(=O)(c1cc(Cl)ccc1Cl)N1CCCC1	-15%	26%	11%[10 µM]	-10%	0.089µM*
Cn1c(=O)c(C(=O)CCl)c(N)n(Cc2ccccc2)c1=O	-7%	?	/	-3%	7.1µM*
O=C(NCCOc1ccccc1)O[C@@H]1C(=O)c2cc(Br)ccc2O[C@H]1c1ccc2c(c1)OCO2	-7%	/	-18%	/	2%
COc1cc(/C=C2\C(=O)N(CCC#N)N=C2C)ccc1OCC(=O)Nc1ccccc1	10µM*	-3%	10%[10 µM]	-10%	13µM*
C[C@@H]1O[C@@H](OC[C@@H]2O[C@@H](Oc3c(-c4ccc(O)c(O)c4)oc4cc(O)cc(O)c4c3=O)[C@H](O)[C@H](O)[C@@H]2O)[C@H](O)[C@H](O)[C@@H]1O	/	/	0%	/	/
COc1cc(C(=O)NC(=S)Nc2ccc3c(c2)C(=O)N(C)C3=O)cc(OC)c1OC	-4%	-7%	/	9%	1µM*
CC(=O)N(Cc1cccs1)Cc1cc2ccc(C)c(C)c2nc1Cl	/	17%[46 µM]	-11%	-14%	18µM*
O=C(C1CCN(S(=O)(=O)N2CCCCC2)CC1)N1CCCCC1	20µM*	5%	/	5%	?
CCCn1nc(C(=O)Nc2cccc(C(=O)OC)c2)c2ccccc2c1=O	-12%	?	4%	25%	4.5µM*
Cc1cccc(NC(=O)CSc2nc(-c3ccccc3)cc(=O)[nH]2)c1C	/	-12%[46 µM]	/	/	/
COc1ccc(C(CC(=O)Nc2cc(OC)cc(OC)c2)n2cccc2)cc1 (stereo unspecified)	-10%	-15%	8%[10 µM]	-16%	3%
CC(C)CNC(=O)CCCc1c[nH]c2ccccc12	14µM*	2%	-2%	16%	-2%
